Source: ChEMBL document CHEMBL1961873, “Compounds: GSK PKIS; Assays: Nanosyn kinase panel” (2012)

What was measured:
[1] = target: T1, Inhibitor of nuclear factor kappa-B kinase subunit epsilon (Homo sapiens) (UniProt Q14164); settings: at 1 µM;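 note: reported values are averaged percent inhibition figures against human IKKε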
T1 sequence (whole entry): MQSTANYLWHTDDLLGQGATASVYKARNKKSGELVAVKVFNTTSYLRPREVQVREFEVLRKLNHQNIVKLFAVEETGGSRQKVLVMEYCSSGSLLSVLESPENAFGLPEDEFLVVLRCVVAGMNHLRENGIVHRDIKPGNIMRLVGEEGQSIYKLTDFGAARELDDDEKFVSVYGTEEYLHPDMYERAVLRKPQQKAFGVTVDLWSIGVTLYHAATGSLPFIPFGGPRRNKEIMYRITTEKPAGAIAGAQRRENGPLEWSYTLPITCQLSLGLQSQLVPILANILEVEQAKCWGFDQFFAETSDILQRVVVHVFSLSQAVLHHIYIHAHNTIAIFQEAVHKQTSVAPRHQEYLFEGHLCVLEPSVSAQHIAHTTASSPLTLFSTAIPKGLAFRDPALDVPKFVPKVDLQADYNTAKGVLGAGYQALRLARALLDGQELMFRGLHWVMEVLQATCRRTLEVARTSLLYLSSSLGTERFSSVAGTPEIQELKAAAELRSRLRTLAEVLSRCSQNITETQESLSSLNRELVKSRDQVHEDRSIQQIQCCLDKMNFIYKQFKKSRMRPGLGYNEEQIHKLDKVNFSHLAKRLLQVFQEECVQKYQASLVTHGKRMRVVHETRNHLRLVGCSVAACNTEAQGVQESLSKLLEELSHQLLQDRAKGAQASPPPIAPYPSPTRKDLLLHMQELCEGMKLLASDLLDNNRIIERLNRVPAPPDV

[2] = target: T2, Serine/threonine-protein kinase Nek1 (Homo sapiens) (UniProt Q96PY6); settings: at 0.1 µM
T2 sequence (whole entry): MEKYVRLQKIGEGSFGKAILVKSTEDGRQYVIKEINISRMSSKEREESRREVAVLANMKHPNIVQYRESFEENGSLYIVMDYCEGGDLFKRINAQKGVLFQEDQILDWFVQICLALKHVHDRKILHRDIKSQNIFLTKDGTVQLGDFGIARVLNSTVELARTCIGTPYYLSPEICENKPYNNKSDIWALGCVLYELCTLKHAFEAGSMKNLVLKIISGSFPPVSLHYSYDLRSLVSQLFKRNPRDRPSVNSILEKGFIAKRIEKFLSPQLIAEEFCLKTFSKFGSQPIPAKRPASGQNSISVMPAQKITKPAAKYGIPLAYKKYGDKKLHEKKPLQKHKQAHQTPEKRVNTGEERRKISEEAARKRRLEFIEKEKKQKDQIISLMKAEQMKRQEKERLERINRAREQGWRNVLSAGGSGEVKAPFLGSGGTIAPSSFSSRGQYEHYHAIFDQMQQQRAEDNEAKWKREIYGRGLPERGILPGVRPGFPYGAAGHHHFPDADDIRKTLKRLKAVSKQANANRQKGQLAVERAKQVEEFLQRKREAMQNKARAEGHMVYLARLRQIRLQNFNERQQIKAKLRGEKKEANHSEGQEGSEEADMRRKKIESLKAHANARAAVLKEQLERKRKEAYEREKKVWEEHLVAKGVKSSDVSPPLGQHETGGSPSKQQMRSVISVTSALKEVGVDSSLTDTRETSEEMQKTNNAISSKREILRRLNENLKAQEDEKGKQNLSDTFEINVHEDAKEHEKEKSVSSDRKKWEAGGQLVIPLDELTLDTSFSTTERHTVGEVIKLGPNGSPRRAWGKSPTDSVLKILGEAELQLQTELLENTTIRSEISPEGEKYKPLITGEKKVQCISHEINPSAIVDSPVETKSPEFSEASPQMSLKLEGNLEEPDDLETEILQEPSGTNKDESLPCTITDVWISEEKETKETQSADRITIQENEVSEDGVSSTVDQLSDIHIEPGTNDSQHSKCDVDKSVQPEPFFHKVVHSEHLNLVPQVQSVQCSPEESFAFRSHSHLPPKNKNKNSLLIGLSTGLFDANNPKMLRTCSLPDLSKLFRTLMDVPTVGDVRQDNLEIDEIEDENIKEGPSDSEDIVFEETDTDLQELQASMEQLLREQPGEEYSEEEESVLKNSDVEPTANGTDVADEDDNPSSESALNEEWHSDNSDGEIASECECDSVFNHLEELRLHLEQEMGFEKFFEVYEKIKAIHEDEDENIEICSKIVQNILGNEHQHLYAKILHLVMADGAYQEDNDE

[3] = target: T2, Serine/threonine-protein kinase Nek1 (Homo sapiens); settings: at 1 µM
[4] = target: T3, Serine/threonine-protein kinase Nek2 (Homo sapiens) (UniProt P51955); settings: at 0.1 µM
T3 sequence (whole entry): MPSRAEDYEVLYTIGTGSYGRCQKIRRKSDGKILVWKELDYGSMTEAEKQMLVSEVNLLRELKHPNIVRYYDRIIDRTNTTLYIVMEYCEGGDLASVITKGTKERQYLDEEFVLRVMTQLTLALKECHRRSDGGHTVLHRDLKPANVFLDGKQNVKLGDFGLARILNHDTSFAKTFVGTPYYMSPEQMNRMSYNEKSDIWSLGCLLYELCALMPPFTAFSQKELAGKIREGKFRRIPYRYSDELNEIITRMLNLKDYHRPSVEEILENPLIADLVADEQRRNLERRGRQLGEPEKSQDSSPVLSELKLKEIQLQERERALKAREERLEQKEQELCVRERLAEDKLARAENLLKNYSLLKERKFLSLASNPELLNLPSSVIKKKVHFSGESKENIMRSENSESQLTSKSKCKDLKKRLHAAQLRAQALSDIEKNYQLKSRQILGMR

[5] = target: T3, Serine/threonine-protein kinase Nek2 (Homo sapiens); settings: at 1 µM
[6] = target: Serine/threonine-protein kinase Nek6 (Homo sapiens) (UniProt Q9HC98); settings: at 0.1 µM
[7] = target: Serine/threonine-protein kinase Nek6 (Homo sapiens) (UniProt Q9HC98); settings: at 1 µM
[8] = target: Serine/threonine-protein kinase Nek7 (Homo sapiens) (UniProt Q8TDX7); settings: at 0.1 µM
[9] = target: Serine/threonine-protein kinase Nek7 (Homo sapiens) (UniProt Q8TDX7); settings: at 1 µM
[10] = target: T4, Serine/threonine-protein kinase Nek9 (Homo sapiens) (UniProt Q8TD19); settings: at 0.1 µM
T4 sequence (whole entry): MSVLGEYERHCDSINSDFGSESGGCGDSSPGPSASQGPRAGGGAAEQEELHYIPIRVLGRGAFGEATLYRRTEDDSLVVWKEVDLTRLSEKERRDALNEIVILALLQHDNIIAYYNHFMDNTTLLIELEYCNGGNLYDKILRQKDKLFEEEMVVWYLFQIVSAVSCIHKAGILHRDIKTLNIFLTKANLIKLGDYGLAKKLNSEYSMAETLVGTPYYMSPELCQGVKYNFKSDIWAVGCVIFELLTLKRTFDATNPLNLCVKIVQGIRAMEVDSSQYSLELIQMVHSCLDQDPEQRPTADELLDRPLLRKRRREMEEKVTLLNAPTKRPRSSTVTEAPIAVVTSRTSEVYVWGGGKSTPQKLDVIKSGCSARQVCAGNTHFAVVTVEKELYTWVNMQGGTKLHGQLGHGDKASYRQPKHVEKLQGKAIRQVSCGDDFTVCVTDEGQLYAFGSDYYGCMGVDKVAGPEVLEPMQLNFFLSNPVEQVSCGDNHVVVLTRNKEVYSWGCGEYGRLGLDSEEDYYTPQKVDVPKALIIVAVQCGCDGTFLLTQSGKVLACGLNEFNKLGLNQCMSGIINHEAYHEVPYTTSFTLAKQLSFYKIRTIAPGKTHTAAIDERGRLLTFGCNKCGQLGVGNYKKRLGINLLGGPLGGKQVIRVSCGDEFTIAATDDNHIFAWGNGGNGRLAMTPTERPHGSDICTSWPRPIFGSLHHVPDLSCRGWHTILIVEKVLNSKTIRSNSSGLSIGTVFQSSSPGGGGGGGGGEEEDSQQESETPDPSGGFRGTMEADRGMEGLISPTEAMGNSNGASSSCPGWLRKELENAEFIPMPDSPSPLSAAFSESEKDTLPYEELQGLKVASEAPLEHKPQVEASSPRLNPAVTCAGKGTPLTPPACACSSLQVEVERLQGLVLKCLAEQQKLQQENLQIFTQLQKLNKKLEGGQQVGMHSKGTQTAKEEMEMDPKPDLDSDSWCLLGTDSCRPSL

[11] = target: T4, Serine/threonine-protein kinase Nek9 (Homo sapiens); settings: at 1 µM
[12] = target: Serine/threonine-protein kinase PLK1 (Homo sapiens) (UniProt P53350); settings: at 0.1 µM
[13] = target: Serine/threonine-protein kinase PLK1 (Homo sapiens) (UniProt P53350); settings: at 1 µM
[14] = target: T5, Dual specificity protein kinase TTK (Homo sapiens) (UniProt P33981); settings: at 0.1 µM
T5 sequence (whole entry): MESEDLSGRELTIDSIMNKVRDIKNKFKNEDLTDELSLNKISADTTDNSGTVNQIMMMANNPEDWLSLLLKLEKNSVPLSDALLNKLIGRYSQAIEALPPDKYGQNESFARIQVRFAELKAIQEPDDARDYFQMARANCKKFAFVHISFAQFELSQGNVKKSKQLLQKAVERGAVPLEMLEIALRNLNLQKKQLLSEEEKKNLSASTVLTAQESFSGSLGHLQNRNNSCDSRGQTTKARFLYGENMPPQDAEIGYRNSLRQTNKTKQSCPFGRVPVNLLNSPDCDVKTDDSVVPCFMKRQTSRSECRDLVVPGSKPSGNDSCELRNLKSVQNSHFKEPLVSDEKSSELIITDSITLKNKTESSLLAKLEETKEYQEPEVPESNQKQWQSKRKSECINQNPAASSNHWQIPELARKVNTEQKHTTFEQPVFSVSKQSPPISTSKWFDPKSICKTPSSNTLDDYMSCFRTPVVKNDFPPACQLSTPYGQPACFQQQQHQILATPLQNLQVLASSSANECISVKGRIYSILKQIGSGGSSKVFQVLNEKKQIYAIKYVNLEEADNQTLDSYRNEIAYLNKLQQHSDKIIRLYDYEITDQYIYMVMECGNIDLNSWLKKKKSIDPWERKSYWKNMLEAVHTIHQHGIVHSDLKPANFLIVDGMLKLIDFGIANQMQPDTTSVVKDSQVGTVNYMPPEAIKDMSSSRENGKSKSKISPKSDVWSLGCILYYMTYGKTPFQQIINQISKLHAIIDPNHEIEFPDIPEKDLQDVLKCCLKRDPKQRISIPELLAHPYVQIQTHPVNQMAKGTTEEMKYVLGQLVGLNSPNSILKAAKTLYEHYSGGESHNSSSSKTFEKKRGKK

[15] = test system: T6, Receptor-type tyrosine-protein kinase FLT3 (Homo sapiens), P36888 [D835Y]; settings: at 1 µM
T6 sequence (whole entry): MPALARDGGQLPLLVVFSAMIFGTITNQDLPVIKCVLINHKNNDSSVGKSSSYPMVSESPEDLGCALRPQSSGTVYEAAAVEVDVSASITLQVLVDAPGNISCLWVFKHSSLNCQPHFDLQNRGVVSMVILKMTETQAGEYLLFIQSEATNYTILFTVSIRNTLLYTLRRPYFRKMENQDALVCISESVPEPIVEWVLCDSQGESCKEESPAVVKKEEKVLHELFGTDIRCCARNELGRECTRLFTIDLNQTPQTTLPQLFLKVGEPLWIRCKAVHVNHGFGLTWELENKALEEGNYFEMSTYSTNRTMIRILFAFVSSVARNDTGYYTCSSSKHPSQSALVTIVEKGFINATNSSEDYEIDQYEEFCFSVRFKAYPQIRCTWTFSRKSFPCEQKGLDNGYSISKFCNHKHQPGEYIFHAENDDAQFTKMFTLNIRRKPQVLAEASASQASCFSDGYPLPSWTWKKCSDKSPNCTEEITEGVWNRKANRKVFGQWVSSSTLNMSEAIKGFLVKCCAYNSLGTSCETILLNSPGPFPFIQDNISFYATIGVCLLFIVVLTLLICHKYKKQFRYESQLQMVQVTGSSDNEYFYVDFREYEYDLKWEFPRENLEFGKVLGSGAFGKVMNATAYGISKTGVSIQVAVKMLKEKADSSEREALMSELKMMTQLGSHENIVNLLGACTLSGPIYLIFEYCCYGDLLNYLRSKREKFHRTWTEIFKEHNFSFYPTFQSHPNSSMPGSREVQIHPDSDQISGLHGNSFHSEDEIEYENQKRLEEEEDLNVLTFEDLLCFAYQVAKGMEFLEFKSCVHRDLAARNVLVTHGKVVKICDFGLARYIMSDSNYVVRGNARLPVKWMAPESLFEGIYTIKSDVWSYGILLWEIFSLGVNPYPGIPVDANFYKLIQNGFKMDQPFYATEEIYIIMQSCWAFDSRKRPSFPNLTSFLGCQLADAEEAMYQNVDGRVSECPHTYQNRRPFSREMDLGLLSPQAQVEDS

[16] = target: Vascular endothelial growth factor receptor 3 (Homo sapiens) (UniProt P35916); settings: at 0.1 µM
[17] = target: Vascular endothelial growth factor receptor 3 (Homo sapiens) (UniProt P35916); settings: at 1 µM
[18] = target: Macrophage colony-stimulating factor 1 receptor (Homo sapiens) (UniProt P07333); settings: at 0.1 µM
[19] = target: Macrophage colony-stimulating factor 1 receptor (Homo sapiens) (UniProt P07333); settings: at 1 µM
[20] = target: Tyrosine-protein kinase Fyn (Homo sapiens) (UniProt P06241); settings: at 0.1 µM
Tyrosine-protein kinase Fyn (Homo sapiens), sequence (P06241 2-537 limits assumed): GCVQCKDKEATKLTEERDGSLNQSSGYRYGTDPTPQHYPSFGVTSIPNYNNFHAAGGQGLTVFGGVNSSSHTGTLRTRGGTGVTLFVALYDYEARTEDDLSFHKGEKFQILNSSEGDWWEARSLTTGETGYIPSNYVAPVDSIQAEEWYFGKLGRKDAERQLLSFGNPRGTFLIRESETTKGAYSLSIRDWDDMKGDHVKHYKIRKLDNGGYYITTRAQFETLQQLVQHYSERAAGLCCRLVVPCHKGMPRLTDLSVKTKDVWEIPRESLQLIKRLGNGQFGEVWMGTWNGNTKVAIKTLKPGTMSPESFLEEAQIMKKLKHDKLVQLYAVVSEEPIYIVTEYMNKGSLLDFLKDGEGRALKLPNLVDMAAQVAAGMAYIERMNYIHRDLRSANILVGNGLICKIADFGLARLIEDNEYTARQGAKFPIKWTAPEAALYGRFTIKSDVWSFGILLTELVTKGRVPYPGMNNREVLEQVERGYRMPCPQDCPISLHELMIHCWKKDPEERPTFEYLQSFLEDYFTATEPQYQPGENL

Serine/threonine-protein kinase PLK1 (Homo sapiens), sequence (P53350 whole entry): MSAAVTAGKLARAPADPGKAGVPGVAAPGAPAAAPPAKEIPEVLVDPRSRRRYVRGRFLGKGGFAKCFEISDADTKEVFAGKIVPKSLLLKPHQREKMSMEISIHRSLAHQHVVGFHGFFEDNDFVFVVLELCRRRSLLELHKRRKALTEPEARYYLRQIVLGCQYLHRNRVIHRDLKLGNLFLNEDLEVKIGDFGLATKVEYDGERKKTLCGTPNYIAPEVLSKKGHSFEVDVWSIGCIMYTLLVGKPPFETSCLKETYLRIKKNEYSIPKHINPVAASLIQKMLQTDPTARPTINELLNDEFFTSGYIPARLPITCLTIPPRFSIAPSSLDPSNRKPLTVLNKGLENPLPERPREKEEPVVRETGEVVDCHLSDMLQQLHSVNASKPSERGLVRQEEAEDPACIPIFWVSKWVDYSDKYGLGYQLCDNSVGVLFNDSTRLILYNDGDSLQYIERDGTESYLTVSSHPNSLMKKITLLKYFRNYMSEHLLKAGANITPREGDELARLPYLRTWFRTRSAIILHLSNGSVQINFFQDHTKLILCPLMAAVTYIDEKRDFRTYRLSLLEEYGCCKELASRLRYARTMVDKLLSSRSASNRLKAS
Serine/threonine-protein kinase Nek6 (Homo sapiens), sequence (Q9HC98 whole entry): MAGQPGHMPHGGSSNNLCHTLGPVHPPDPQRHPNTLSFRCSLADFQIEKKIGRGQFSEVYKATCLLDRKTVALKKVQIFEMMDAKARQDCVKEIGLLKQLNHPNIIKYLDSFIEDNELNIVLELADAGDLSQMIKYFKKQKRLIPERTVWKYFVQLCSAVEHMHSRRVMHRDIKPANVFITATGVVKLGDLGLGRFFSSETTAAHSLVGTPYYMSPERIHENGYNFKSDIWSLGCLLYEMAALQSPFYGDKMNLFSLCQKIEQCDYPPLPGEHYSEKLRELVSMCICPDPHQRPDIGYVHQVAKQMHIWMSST
Serine/threonine-protein kinase Nek7 (Homo sapiens), sequence (Q8TDX7 whole entry, looked up): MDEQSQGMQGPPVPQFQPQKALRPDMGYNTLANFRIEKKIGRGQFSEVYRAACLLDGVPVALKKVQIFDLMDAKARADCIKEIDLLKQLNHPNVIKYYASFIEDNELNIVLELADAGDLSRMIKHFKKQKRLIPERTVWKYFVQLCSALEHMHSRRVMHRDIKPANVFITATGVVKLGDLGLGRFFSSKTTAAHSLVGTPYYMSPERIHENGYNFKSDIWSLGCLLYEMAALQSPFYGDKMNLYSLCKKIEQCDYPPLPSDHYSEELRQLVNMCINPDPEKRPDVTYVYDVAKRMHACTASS
Macrophage colony-stimulating factor 1 receptor (Homo sapiens), sequence (P07333 whole entry): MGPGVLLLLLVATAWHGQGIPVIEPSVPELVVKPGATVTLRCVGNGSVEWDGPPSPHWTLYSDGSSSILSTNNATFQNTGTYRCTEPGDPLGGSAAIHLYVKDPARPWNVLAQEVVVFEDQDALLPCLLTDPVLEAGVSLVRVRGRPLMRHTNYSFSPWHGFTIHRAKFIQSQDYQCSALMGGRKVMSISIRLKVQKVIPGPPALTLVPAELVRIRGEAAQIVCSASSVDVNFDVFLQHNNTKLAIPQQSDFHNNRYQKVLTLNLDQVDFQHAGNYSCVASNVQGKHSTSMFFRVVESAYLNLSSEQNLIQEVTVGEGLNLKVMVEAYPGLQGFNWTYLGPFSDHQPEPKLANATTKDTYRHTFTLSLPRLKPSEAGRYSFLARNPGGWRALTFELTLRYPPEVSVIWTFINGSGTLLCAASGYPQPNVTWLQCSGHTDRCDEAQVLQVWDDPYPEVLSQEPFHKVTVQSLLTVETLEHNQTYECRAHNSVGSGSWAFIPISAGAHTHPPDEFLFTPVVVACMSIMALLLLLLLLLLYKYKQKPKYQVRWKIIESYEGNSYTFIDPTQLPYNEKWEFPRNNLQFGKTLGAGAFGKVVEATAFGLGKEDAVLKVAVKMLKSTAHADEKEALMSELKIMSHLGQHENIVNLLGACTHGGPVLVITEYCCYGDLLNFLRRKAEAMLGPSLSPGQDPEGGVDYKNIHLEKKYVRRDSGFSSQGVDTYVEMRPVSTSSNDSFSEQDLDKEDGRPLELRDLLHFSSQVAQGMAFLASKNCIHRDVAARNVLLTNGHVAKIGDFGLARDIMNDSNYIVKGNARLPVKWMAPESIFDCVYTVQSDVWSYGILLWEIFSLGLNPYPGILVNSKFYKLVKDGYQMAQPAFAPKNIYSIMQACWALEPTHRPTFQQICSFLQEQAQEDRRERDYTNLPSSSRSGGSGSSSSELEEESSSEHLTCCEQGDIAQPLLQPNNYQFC
Vascular endothelial growth factor receptor 3 (Homo sapiens), sequence (P35916 whole entry): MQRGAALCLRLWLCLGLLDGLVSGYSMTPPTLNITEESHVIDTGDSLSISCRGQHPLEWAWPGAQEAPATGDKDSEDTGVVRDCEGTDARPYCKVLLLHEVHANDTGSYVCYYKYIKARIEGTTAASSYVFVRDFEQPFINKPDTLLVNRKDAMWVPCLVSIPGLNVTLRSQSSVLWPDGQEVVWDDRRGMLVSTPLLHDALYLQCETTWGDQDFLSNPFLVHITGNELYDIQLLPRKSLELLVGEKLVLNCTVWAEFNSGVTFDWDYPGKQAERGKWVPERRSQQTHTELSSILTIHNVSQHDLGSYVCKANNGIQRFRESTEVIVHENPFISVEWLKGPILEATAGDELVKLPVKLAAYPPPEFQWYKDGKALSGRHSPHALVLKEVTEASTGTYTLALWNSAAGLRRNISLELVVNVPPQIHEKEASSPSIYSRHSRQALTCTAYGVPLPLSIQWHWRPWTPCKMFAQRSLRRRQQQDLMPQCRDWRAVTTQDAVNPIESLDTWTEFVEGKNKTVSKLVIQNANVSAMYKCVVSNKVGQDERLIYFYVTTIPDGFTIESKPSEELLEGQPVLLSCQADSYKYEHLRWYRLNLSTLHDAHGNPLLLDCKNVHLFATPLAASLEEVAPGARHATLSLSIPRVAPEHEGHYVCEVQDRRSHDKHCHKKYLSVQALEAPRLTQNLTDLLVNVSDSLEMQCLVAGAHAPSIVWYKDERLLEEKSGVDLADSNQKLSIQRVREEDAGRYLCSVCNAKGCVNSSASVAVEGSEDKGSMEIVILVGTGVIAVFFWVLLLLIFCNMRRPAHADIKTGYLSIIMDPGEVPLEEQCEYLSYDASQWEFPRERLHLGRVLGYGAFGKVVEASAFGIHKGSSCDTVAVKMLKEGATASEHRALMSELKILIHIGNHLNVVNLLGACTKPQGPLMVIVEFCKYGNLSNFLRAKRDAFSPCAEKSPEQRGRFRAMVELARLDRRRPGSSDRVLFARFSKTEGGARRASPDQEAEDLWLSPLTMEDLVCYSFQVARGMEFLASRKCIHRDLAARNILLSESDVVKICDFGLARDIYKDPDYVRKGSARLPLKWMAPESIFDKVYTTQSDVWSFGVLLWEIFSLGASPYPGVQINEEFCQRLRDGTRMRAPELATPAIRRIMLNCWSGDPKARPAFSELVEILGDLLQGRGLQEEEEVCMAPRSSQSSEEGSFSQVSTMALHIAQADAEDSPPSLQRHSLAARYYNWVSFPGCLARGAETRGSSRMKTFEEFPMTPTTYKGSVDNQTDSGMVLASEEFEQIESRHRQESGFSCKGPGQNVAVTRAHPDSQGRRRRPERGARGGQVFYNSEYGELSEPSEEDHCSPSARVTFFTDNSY

Work on `Cc1ccc(NC(=O)CC2CC2)cc1-c1ccc(C(=O)NCC2CC2)cc1` yielded an inhibition [1] of 3.27%, an inhibition [2] of 2.27% and an inhibition [3] of 3.32%. It also gave an inhibition [4] of 3.73%, an inhibition [5] of 3.66% and an inhibition [6] of 2.7%. For the same compound, the inhibition [7] was 0.33%, the inhibition [8] was 4.87% and the inhibition [9] was 4.36%. The inhibition [10] was 5.37%, the inhibition [11] was 7.42% and the inhibition [12] was 3.49%. It also gave an inhibition [13] of 1.97%, an inhibition [14] of 5.15% and an inhibition [15] of 0.64%. The inhibition [16] was 0.87%, the inhibition [17] was -0.77% and the inhibition [18] was 2.08%. It also gave an inhibition [19] of -0.55% and an inhibition [20] of 1.7%.
